The supplement of paper PMC10127200
Where a name gives a salt, the structure may show the parent alone.

Key:
Experiment in all cases: Euclidean distance of Cell Painting phenotypic profile (signed KS, 77 features) to DMSO centroid (dimensionless distance); 5 or 10 uM (library dependent); higher = stronger phenotypic change vs DMSO (phenoactivity)
Conditions in all cases: 48 h
[1] = test system: 786-O
Outline: (§1)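 Stained cells were imaged confocally at 20X with 9 fields per well, after 48 h of exposure to library compounds at 10 or 5 uM (set by library; 0.1% DMSO final). The cells were five cancer lines and a healthy fibroblast line. From the images, Harmony extracted 77 features, each expressed as a signed Kolmogorov-Smirnov statistic relative to same-plate vehicle wells. Phenoactivity is measured as Euclidean distance to the median vehicle profile, using plate-position-corrected, correlation-weighted profiles averaged across replicates at the top dose.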

[2] = test system: A549
Outline: as §1

[3] = test system: DU145
Outline: as §1

[4] = test system: FB
Outline: as §1

[5] = test system: HEPG2
Outline: as §1

[6] = test system: OVCAR4
Outline: as §1

Structure (SMILES)	Euclidean distance [1]	Euclidean distance [2]	Euclidean distance [3]	Euclidean distance [4]	Euclidean distance [5]	Euclidean distance [6]
CNCCCC12CCC(c3ccccc31)c1ccccc12 [Maprotiline HCl]	0.958	1.1	1.11	2.09	1.53	0.98
CCN1C(=O)C=CC1=O [N-Ethylmaleimide (NEM)]	3.6	1.27	1.23	1.58	0.6	1.06
COCCCOc1ccnc(C[S+]([O-])c2nc3ccccc3[nH]2)c1C (stereo not drawn) [Rabeprazole]	1.5	0.662	0.942	1.03	1.49	0.928
CCOc1ccc(Cc2cc([C@@H]3O[C@H](CO)[C@@H](O)[C@H](O)[C@H]3O)ccc2Cl)cc1 [Dapagliflozin]	1.1	1.19	1.1	1.39	0.432	1.01
Cc1cc(Nc2cc(N3CCN(C)CC3)nc(/C=C/c3ccccc3)n2)n[nH]1 [ENMD-2076 L-(+)-Tartaric acid]	2.7	3.58	2.34	3.64	2.99	2.91
CN(C(=O)CN(CCO)CC(=O)N(C)C(C)(C)Cc1ccccc1)C(C)(C)Cc1ccccc1 [Oxethazaine]	1.36	2.36	1.13	2.17	1.36	1.96
CCCCC(CC)CN1CN(CC(CC)CCCC)CC(C)(N)C1 (stereo not drawn) [Hexetidine]	0.942	4.33	6.71	2.79	0.954	5.33
CNS(=O)(=O)Cc1ccc2[nH]cc(CCN(C)C)c2c1 [Sumatriptan Succinate]	1.54	1.49	0.753	1.35	0.966	1.66
N[C@@H](CC(=O)O)C(=O)O [L-aspartic Acid]	1.2	1.3	0.701	0.809	0.455	1.44
CC(C)(C)c1ccc(C(O)CCCN2CCC(C(O)(c3ccccc3)c3ccccc3)CC2)cc1 (stereo not drawn) [Terfenadine]	1.05	4.51	1.53	1.18	1.05	1.52
CNCCC(Oc1ccc(C(F)(F)F)cc1)c1ccccc1 (stereo not drawn) [Fluoxetine HCl]	0.84	1.16	1.21	1.78	1.35	1.71
CNC(=O)c1ccccc1Sc1ccc2c(/C=C/c3ccccn3)n[nH]c2c1 [Axitinib]	3.11	3.76	3.18	3.27	2.51	3.92
CCCC(CCC)C(N)=O [Valpromide]	0.509	1.08	1	1.42	0.77	1.44
Nc1nc2c(ncn2COC(CO)CO)c(=O)[nH]1 [Ganciclovir]	1.56	0.816	0.888	1.25	0.883	3.37
CC(C)(C)NC[C@H](O)c1ccc(O)c(CO)c1 [levalbuterol tartrate]	0.685	0.326	0.582	0.969	0.566	0.907
Cc1cc(-c2ccc(/N=N/c3ccc4c(S(=O)(=O)O)cc(S(=O)(=O)O)c(N)c4c3O)c(C)c2)ccc1/N=N/c1ccc2c(S(=O)(=O)O)cc(S(=O)(=O)O)c(N)c2c1O [Evans Blue]	0.929	0.808	0.955	1.65	0.481	1.37
O=C(OCC(O)CO)c1ccccc1Nc1ccnc2cc(Cl)ccc12 (stereo not drawn) [Glafenine HCl]	1.07	0.79	0.824	1.52	0.968	1.04

Structure (SMILES)	Euclidean distance [1]	Euclidean distance [2]	Euclidean distance [3]	Euclidean distance [4]	Euclidean distance [5]	Euclidean distance [6]
CN(C)C(=O)c1ccc(S(=O)(=O)c2ccc(NC(=O)[C@@](C)(O)C(F)(F)F)c(Cl)c2)cc1	0.701	1.81	0.801	0.955	2	0.57
Cc1cnc(-c2cc(N3CCN(C(=O)CCS(C)(=O)=O)CC3)ncc2Cl)c(C)c1	0.761	1.09	1.04	1.23	0.662	1.03
CCN(C(=O)c1c(O)c2c(Cl)cccc2n(C)c1=O)c1ccccc1 [Laquinimod]	0.923	0.95	0.863	0.902	0.638	1.25
CCC1(c2c[nH]cn2)Cc2ccccc2C1 [Atipamezole]	0.467	0.642	0.626	0.848	0.484	0.675
O=[N+]([O-])c1ccc2c(c1)S(=O)(=O)C=C2 [Stattic]	5.16	2.51	2.61	3.89	1.16	4.56
CS(=O)(=O)N1CCc2c(-c3cnc(N)nc3)nc(N3CCOCC3)nc21	1.32	2.54	0.984	2.13	0.817	2.01
CCCC(C(=O)OCCN(CC)CC)(c1ccccc1)c1ccccc1 [Proadifen HCl]	1.14	1.1	2.58	1.59	1.89	1.13
Cc1cc(C)nc(O)n1.O=C(Nc1ccc([N+](=O)[O-])cc1)Nc1ccc([N+](=O)[O-])cc1 [Nicarbazin]	1.37	1.24	0.953	1.62	0.833	1.15
CO[C@@]1(NC(=O)C(C(=O)O)c2ccc(O)cc2)C(=O)N2C(C(=O)O)=C(CSc3nnnn3C)CO[C@@H]21 (stereo partly drawn) [Latamoxef sodium]	1.53	0.777	1.09	0.907	0.797	1.39
COc1cccc(Nc2c(C(N)=O)cnc3c(C)cc(S(=O)(=O)c4cccc(C(=O)N(C)C)c4)cc23)c1	1.2	0.89	1.05	1.95	1.19	1.48
O=C([O-])c1ccccc1O.[Na+] [Sodium salicylate]	0.657	0.529	0.888	0.714	0.709	0.92
O=C(Nc1ccccc1)OCC(CN1CCCCC1)OC(=O)Nc1ccccc1 (stereo not drawn) [Diperodon HCl]	1.03	1.43	1.31	1.59	0.984	1.64
c1ccc(-c2nn3c(c2-c2ccnc4cc(OCCN5CCOCC5)ccc24)CCC3)nc1	1.44	0.959	1.42	1.75	1.45	0.876
COc1cc(F)c(F)c(Nc2ccc(I)cc2F)c1NS(=O)(=O)C1(C[C@H](O)CO)CC1 [Refametinib (RDEA119. Bay 86-9766)]	2.91	2.51	2.83	3.57	1.79	2.27
CCC[C@@H]1C[C@@H](C(=O)N[C@@H]([C@H]2O[C@H](SC)[C@H](O)[C@@H](O)[C@H]2O)[C@H](C)Cl)N(C)C1 [Clindamycin]	0.793	0.77	0.629	1.14	0.601	0.602
COc1ccc(C2OCC3C(c4cc(OC)c(OC)c(OC)c4)OCC23)cc1OC (stereo not drawn) [Magnolin]	0.904	0.78	1.05	1.02	0.56	0.966
